The structures appear in SMILES notation. Hit rate of the full screen: of about 330,000 compounds, about 4,900 (1.5%) were called active. This is one part of a sample in which actives are shown more often than they occur.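 The calls were made as follows: active = inhibition above about 50% at the single test dose (limit read from the data); inactive = the rest.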

This assay deals with Sentrin-specific protease 7 (Homo sapiens) (UniProt Q9BQF6). Put plainly: blockers of human SENP7 peptidase activity – biochemical, luminescence, uHTS, primary screen (AID 434973).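 Also: plate controls were DMSO with enzyme for no effect and no enzyme buffer wells for full effect.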 To be noted: recombinant SENP7, Z-RLRGG-aminoluciferin luminescence, 40 min; at 5 µM; stronger effect = higher value.
Usually inhibition stands for the drop in the measured response relative to a control, in per cent. Take `Cc1ccccc1C(=O)N1CCN(c2ccc(NC(=O)c3cccs3)cc2)CC1`: the inhibition is -2.29% (inactive).

In the case of `Cc1cc(O)c(NC(=O)c2ccc(C)c([N+](=O)[O-])c2)cc1C`, the inhibition was -7.98% (inactive).

As to `N#C/C=C/N1CCN(Cc2ccc3c(c2)OCO3)CC1`, the inhibition is -6.74% (inactive).

With `CCOC(=O)CSc1nnc(-c2cccc(Br)c2)o1`, the inhibition is -6.07% (inactive).

As for `CCN(CC(=O)Nc1ccccc1C(F)(F)F)C(=O)C1CCN(C(=O)Nc2ccccc2)CC1`, the inhibition was 3.1% (inactive).

For `COCCN1CCn2c(nc3cc(NS(C)(=O)=O)ccc32)C1`, the inhibition is 3.45% (inactive).

As for `O=C(O)c1ccccc1NC(=S)NC(NC(=O)c1ccccc1[N+](=O)[O-])C(Cl)(Cl)Cl` (stereo unspecified), the inhibition is 14% (inactive).

As for `COc1ccccc1N(CC(=O)Nc1ccccc1C(=O)N1CCCC1)S(C)(=O)=O`, the inhibition was 5.42% (inactive).

In the case of `COCCn1c(SC(C)C(=O)NC2CC2)nnc1-c1cccc(C)c1` (stereo unspecified), the inhibition is 1.39% (inactive).

In the case of `Cc1cc(C(=O)N/N=C\C(Br)=C\c2ccccc2)c(C)o1`, the inhibition was 21.1% (inactive).

Turning to `COC(=O)C(=Nc1ccccc1)/C(C(=O)C(=O)N(C)c1ccccc1)=C(\O)c1ccc(Cl)cc1`, the inhibition is -1.49% (inactive).

As for `Cc1ccc(C(=O)C(=S)N2CCOCC2)cc1`, the inhibition is -2.91% (inactive).

On to `COC(=O)C1=C(C)N(c2ccc(C)cc2)/C(=C/c2ccc(O)cc2)C1=O`, for which the inhibition is 8.14% (inactive).

As for `O=C(Nc1ccncc1)c1cc2ccccc2o1`, the inhibition was 60.6% (active).

For the compound `CC[C@]12c3[nH]c4cc(CCC(=O)N(C)C)ccc4c3CCN1C(=O)[C@@H](CC(=O)NCCCn1ccnc1)C[C@@H]2C(=O)N1CCN(C(=O)C2CC2)CC1`, the inhibition was -1.68% (inactive).

Consider `O=C1/C(=C/c2coc3ccc(O)cc3c2=O)SC(=S)N1c1ccccc1`, for which the inhibition was -27.4% (inactive).

As to `O=C(CC1OC(=O)c2ccccc21)NC1CCCCC1` (stereo unspecified), the inhibition was 1.77% (inactive).

For `COc1ccc(/C=N/OCC(=O)N(Cc2ccccc2)c2ccccc2C(=O)O)cc1`, the inhibition was 6.96% (inactive).

On to `Cc1ccc(-c2nc3ccccc3[nH]2)cc1N`, for which the inhibition was 94.4% (active).

As for `COc1ccc2oc(-c3cccc(NC(=O)CSc4ccc(Cl)cc4)c3)nc2c1`, the inhibition is -4.24% (inactive).

`Cc1ccccc1N1CC(c2nc3ccccc3[nH]2)CC1=O` (stereo unspecified): the inhibition is 4.87% (inactive).

Consider `O=C(/C=C/c1ccco1)Nc1ccc(Oc2ccccc2)cc1`, for which the inhibition was 63.9% (active).

For `COc1ccc(C2c3c(C)nn(-c4ccccc4)c3NC(=O)N2c2ccccc2)cc1` (stereo unspecified), the inhibition was 3.05% (inactive).

For `CC(C)NC(=O)c1ccc(Sc2ccccc2)c([N+](=O)[O-])c1`, the inhibition is 4.52% (inactive).

On to `Cc1ccc(-n2c(-c3ccc(Cl)cc3)n[nH]c2=S)cc1`, for which the inhibition was -0.859% (inactive).

For the compound `Cc1ccc2nc(N3CCN(C(=O)c4ccco4)CC3)sc2c1`, the inhibition was -7.97% (inactive).

As to `O=C(CC(O)(C(F)(F)F)C(F)(F)F)Nc1ccc(Cl)c(Cl)c1`, the inhibition was 2.83% (inactive).

For the compound `O=C(Nc1ccn(Cc2ccccc2)n1)c1n[nH]c([N+](=O)[O-])c1Cl`, the inhibition was 93.9% (active).

Turning to `COc1ccc(/C=C2\SC(=S)N(CC(=O)NNC(=O)c3ccncc3)C2=O)cc1`, the inhibition was 5.57% (inactive).

With `Cc1ccc(/C=N/NC(=O)C(NC(=O)c2ccccc2)c2n[nH]c(=O)c3ccccc23)cc1` (stereo unspecified), the inhibition was 0.556% (inactive).

For the compound `COc1ccc(C(=O)Nc2cccc(S(C)(=O)=O)c2)cc1`, the inhibition was 0.473% (inactive).

As for `COC(=O)c1ccc(S(=O)(=O)N(CCO)Cc2ccccc2)n1C`, the inhibition was 1.52% (inactive).

For `O=c1[nH]c(CCl)nc2cc(-c3ccc(Cl)cc3)sc12`, the inhibition is 63.1% (active).

For `COc1cccc2sc(Nc3nc(C)c(C(C)=O)s3)nc12`, the inhibition is 69.1% (active).

Turning to `COc1ccc(C2=NS(=O)(=O)N(C)C(C(=O)N3CCCCC3)=C2)cc1`, the inhibition is -5.66% (inactive).

In the case of `O=C(Nc1ccc(Cl)cc1)c1cc2nc(C3CC3)cc(C(F)(F)F)n2n1`, the inhibition is 2.83% (inactive).

On to `Cn1nccc1NS(=O)(=O)c1ccc(F)cc1`, for which the inhibition was 4.62% (inactive).

Take `NC(=O)C1CCN(C(=O)c2ccc(F)c(S(=O)(=O)N3CCOCC3)c2)CC1`: the inhibition is 10.4% (inactive).

On to `COc1cc(/C=C2\Oc3ccc(C#Cc4ccc(O)cc4)cc3C2=O)cc(OC)c1`, for which the inhibition was -7.29% (inactive).

Consider `O=c1c2ccccc2ncn1/N=C/c1ccccc1`, for which the inhibition is 88.5% (active).

`CCC1(CC)NC(=O)N(CC(=O)OCC(=O)Nc2ccc(C(F)(F)F)cc2)C1=O`: the inhibition is -0.704% (inactive).

Turning to `CCN(CC)CCn1c2c(c(SCC(=O)Nc3nc4ccccc4s3)nc1=O)CCCC2`, the inhibition was 4.47% (inactive).

`COc1cc(SC)ccc1C(=O)Nc1cc(C)ccn1`: the inhibition is 60.6% (active).

With `Clc1ccc(-c2nc3ccccn3c2CN2CCSCC2)cc1`, the inhibition is -5.08% (inactive).

For the compound `Cc1c(Cl)c([N+](=O)[O-])nn1CCCC(=O)NC(C)c1ccccc1` (stereo unspecified), the inhibition is -0.959% (inactive).

For `COc1ccc(OCC(=O)NCCc2ccc(S(N)(=O)=O)cc2)cc1`, the inhibition is 7.31% (inactive).

For `O=C(NCc1ccccn1)Nc1ccc(Cl)cc1`, the inhibition is 0.805% (inactive).

As to `CN(Cc1ccccc1)C(=O)c1cccc(C(=O)N(C)Cc2ccccc2)c1`, the inhibition was 0.789% (inactive).

For `Cc1nc(-c2ccc(F)cc2)c(CC(=O)N(C)CC(=O)Nc2c(C)cccc2C)s1`, the inhibition is -11.8% (inactive).

Take `CSCCNCc1cn(-c2ccc(F)cc2F)nc1-c1ccccc1C`: the inhibition was 8.28% (inactive).

As to `O=C(Nc1nnc(C2CC2)s1)c1cc(Cl)sc1Cl`, the inhibition is 5.7% (inactive).

As to `CC(=O)N1CCN(S(=O)(=O)c2ccc(C)c([N+](=O)[O-])c2)C1C(C)C` (stereo unspecified), the inhibition was 2.77% (inactive).

Take `COC(=O)C(C)N=Cc1ccccc1` (stereo unspecified): the inhibition is -4.82% (inactive).

Take `O=C(c1ccco1)N1CCN(C(=O)c2cc(-c3ccccc3F)no2)CC1`: the inhibition is 4.1% (inactive).

Turning to `O=C(Nc1ccc2c(c1)OCCO2)c1ccoc1`, the inhibition is -0.659% (inactive).

Turning to `COc1ccc(C(=O)/C=C/Nc2ccccn2)cc1`, the inhibition was 99.2% (active).

As for `O=C(CC1C(=O)NCCN1CC(c1ccccc1)c1ccccc1)NCCc1cn[nH]c1` (stereo unspecified), the inhibition is -0.769% (inactive).

With `COc1ccc(C(=O)NC(=S)Nc2ccc(Cl)cn2)cc1OC`, the inhibition is -7.53% (inactive).

For `CCN1CCN(C(C(=O)NC2CCCC2)c2cc3c(cc2[N+](=O)[O-])OCO3)CC1` (stereo unspecified), the inhibition is -3.92% (inactive).

Consider `Cc1ccccc1Nc1scc(-c2ccc(Br)cc2)[n+]1-c1ccccc1C`, for which the inhibition was 0.441% (inactive).

For `Cc1sc(NC(=O)c2ccc3ncsc3c2)c(C(N)=O)c1C`, the inhibition is 77.9% (active).

The values above are taken from PubChem BioAssay AID434973 (Sanford-Burnham Center for Chemical Genomics, 2010).
